# Mito fusion yeast – qHTS Assay for Small Molecule Inhibitors of Mitochondrial Division or Activators of Mitochondrial Fusion; S. cerevisiae fusion-defective mutant growth rescue, CellTiterGlo 48 h; Potency, µM (series often up to 46.1 µM), hits mostly activators; 0.23% of 320,000 active; further: nearly all actives have a fitted effect of over 45% in size
#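 Temperature-sensitive fusion-defective S. cerevisiae (e.g. fzo1-1, mgm1-5) were grown with compound in YPEG medium (3% ethanol, 3% glycerol) for 48 hours at 37C. Growth rescue was measured as viability by CellTiterGlo luminescence after 10 minutes at ambient.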
# Apoferritin bind – qHTS Assay for Identification of Novel General Anesthetics; Ferritin light chain (Equus caballus), P02791; apoferritin/1-aminoanthracene competitive binding, fluorescence; Potency, µM (top dose mostly 77.5 µM), actives largely listed as inhibitors; 0.074% of 350,000 active; further: nearly all actives have a fitted effect of over 20% in size
# Target sequence (P02791 2-175 limits assumed): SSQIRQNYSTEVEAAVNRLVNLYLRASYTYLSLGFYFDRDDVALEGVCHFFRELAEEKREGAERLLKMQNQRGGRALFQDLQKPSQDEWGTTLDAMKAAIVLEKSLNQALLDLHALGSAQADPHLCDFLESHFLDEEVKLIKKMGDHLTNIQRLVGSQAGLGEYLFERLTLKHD
#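 Read-out: endpoint 1-AMA fluorescence, excitation 380 nm and emission 535 nm, after compounds sit 10 min at room temperature with 10 uM horse-spleen apoferritin in 50% saturated 1-AMA/PBS. Values come from four-parameter Hill fits.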
# aSyn yeast inh – qHTS of alpha-syn Inhibitors; Potency, µM (doses to about 46.1 µM), actives largely listed as activators; Yeast expressing alpha-synuclein, growth rescue, BacTiter-Glo, 24 h; 0.14% of 370,000 active; further: nearly all actives have a fitted effect of over 65% in size
#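 Screening used galactose-induced yeast with toxic alpha-synuclein levels, exposed to compound for 24 hr at 30 deg C. Cell growth, read with BacTiter-Glo luminescence, gave the measured signal.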
# TDP43 rescue – qHTS of TDP-43 Inhibitors; TDP-43 expressing yeast growth rescue, BacTiter-Glo, 24 h; 1.8% of 410,000 active; AID 652104, 2013; Potency, µM (top dose mostly 46.1 µM), hits mostly activators; further: nearly all actives have a fitted effect of over 50% in size
#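 Galactose-induced TDP-43 yeast, OD600=0.02, compound pinned; 24 hr, 30 deg C; BacTiter-Glo luminescence for growth. Inhibitors of TDP-43 toxicity read as activators.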
# Akt phos inh – HTS Assay for Inhibitors of Akt Phophorylation: Primary Screen; Neuro2A IGF-stimulated pAkt S473 HTRF, 20 min; active compounds read low; activity change, % for hits at 50 µM; 0.32% of 360,000 active; AID 651550, 2012; in the data active means activity change below about -80%; inconclusive means mostly about -51% to -80%
#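 Neuro2A cells in DMEM with 0.5% FBS, overnight at 37 deg C, given compound at single 50 µM final, then IGF (6 nM final) for 20 min at 37 deg C. Lysed; phospho-Akt Ser473 by HTRF after 24 h, 665/615 ratio.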
# CCT modulator – High-Throughput Screening for Modulators of Cytosolic Chaperonin Activity; purified chaperonin ATPase assay, HTRF ADP detection, 30 min; activity change, % (concentration not given with the values), hits read low; 0.3% of 360,000 active; AID 651819, 2012; in the data active means activity change below about -30%
#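 Nucleotide hydrolysis assay: TRiC at 20–40 nM final (set by batch activity) with 10 uM ATP, 30 min at 37 °C, in presence of 76 uM compound. Detection by competitive ADP HTRF, 30 min ambient.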
# A number is an active result; . = inactive; ? = inconclusive; / = not tested or not shown; [ ] = dose if it differs, or a comment. Rows were chosen to be rich in hits. Some 2.5% of all compounds tested hit in one or more screens of this group. Unless noted, the call rests on the fitted dose curve; in most records, active means well fitted curve in the direction sought with a large enough effect; inconclusive means small, poorly fitted or top-dose-only effect, or another doubt; inactive means no such curve, though single readings can be large; an effect the other way counts as inactive or inconclusive.
SMILES,Mito fusion yeast,Apoferritin bind,aSyn yeast inh,TDP43 rescue,Akt phos inh,CCT modulator
Cc1cc(C)n(Cc2ccc(C(=O)O)o2)n1,.,.,.,.,.,.
CCOC(=O)Cc1ccc(NC(=O)N(Cc2ccc(CC)cc2)Cc2cn[nH]c2-c2ccc(OC)cc2)cc1,/,.,/,.,/,/
Cc1ccc(S(=O)(=O)Nc2cc(Cl)c3oc4c(c3c2)CCCC4)cc1,/,.,/,.,/,/
COc1ccc(/C=C2\C=Cc3ccccc32)cc1OC,/,/,.,/,/,/
COc1cccc(N2CCN(c3ncnc4c3nc3n4CCCCC3)CC2)c1,/,.,/,18µM,/,/
Cc1ccccc1NC(=O)c1nc(S(C)(=O)=O)ncc1Cl,.,.,.,10µM,.,.
CC1(C)N=C(SCC(=O)Nc2ccccc2)C(c2ccc(Cl)cc2)=N1,.,?,.,18µM,.,.
COc1ccccc1C(=O)c1c(N)c(-c2nc(-c3ccccc3)cs2)c2ccccn12,/,.,/,.,/,/
CNc1ncnc2ccc(-c3c(C)noc3C)cc12,.,/,/,/,/,/
COc1ccc([N+](=O)[O-])cc1NC(=O)CSCc1ccccc1,.,.,.,12.6µM,.,.
Cc1cc(C)nc(SCC(=O)N2CCc3ccccc32)n1,/,/,.,.,.,.
COc1cc2c(cc1OC)C(c1ccc(Cl)cc1)N(c1ccc(C)c(F)c1)C(=O)C2 (stereo not drawn),/,.,/,35µM,/,/
C#CCn1c(=O)c2c(nc(/C=C/c3cccc(OC)c3)n2C)n(CCCOP(=O)(O)O)c1=O,/,.,/,/,/,/
CCCC(=O)Oc1c(Sc2ccc(Cl)cc2)c(C)nn1-c1ccccc1,/,.,/,.,/,/
CCOC(=O)C1CCN(C(=O)c2cc3c(-c4ccc(OC)c(OC)c4)nn(C)c3s2)CC1,.,.,.,14.1µM,.,.
Cc1ccc(NC(=O)c2cc3c([nH]c2=O)CC(c2ccccc2)CC3=O)cc1 (stereo not drawn),/,/,.,/,/,/
CC1(Cc2ccc(Cl)cc2)C(=O)Nc2c(Cl)ccc(Cl)c21 (stereo not drawn),/,/,?,.,.,.
Cc1cc(CNC(=O)COc2cc(F)ccc2[N+](=O)[O-])c2ccccc2n1,?,.,.,/,.,.
COc1ccc(-c2oc3ccccc3c2C(=O)OCc2ccccc2)cc1,.,.,.,.,.,-33.3
O=C(Cn1c(-c2cccs2)cc2cc(Cl)ccc21)NCc1ccccc1,/,.,/,.,/,/
O=C(CSc1nc2ccccc2o1)Nc1ccc(N2CCOCC2)cc1,.,.,.,.,-94%,.
O=C(O)c1ccc(/C=N/Nc2ccc(C(F)(F)F)cn2)cc1,.,.,.,8.9µM,.,.
CCCCCc1ccc(-c2ccc(=O)[nH]n2)cc1,?,?,.,18µM,.,.
Cc1cccc(-n2c(SCC(=O)N3CCCC3)nc3n[nH]c(C)c3c2=N)c1,.,.,.,.,-103.7%,.
C/C(=N/NC(=O)CCC(=O)Nc1ccc(Br)cc1)c1ccc(Br)cc1,.,.,.,.,.,.
SMILES,Mito fusion yeast,Apoferritin bind,aSyn yeast inh,TDP43 rescue,Akt phos inh,CCT modulator
CCCCCCCCCCCCCCCCCCCCCCCCCCCCCC,/,.,/,/,/,/
CCOC(=O)N1CCN(Cc2ccc(O)c3ncccc23)CC1,.,.,.,.,.,.
Brc1ccc(Nc2c3c(nc4nncn24)CCC3)cc1,/,.,/,13µM,/,/
Cc1ccc(OCC(=O)Nc2cc(Cl)ccc2-n2cncn2)c(C)c1,/,/,.,12.6µM,.,.
O=C1/C(=C/c2ccccc2Cl)SC(=S)N1CCCC(=O)N(CCO)c1ccccc1,.,?,18µM,.,.,.
O=C(/C=C/c1cccc(Cl)c1)Nn1c(-c2cccs2)nc2ccccc2c1=O,15.8µM,.,.,10µM,.,.
CC(=O)c1ccc(Oc2ccc(C(C)=O)cc2)cc1,.,.,.,22.4µM,.,.
CC(c1ccco1)N(C(=O)c1cccc(S(=O)(=O)N(C)C)c1)c1ccccn1 (stereo not drawn),.,.,.,.,.,-51
Cc1nn(C)c(C(=O)N/N=C/c2cccc(Oc3ccccc3)c2)c1Br,.,.,.,4.5µM,.,.
CC(C)(C)c1ccc(O)c(N=Cc2cccc([N+](=O)[O-])c2)c1,/,/,.,/,/,/
COc1ccccc1OCCSc1nc2ccccc2n1CCO,.,.,.,.,.,.
Cc1cc2n(n1)C(c1ccsc1)Nc1ccccc1-2 (stereo not drawn),.,.,.,8.9µM,.,.
CN(Cc1ccccc1)C(=O)c1ccc(CSc2nc3cccnc3n2Cc2ccccc2)cc1,/,.,/,.,/,/
COc1ccc(OC)c(C(=O)COC(=O)c2ccc([N+](=O)[O-])o2)c1,/,/,.,22µM,.,.
O=C1C=C(c2ccc(O)cc2)C[C@@H](c2ccc(Cl)cc2)C1,.,/,.,?,.,.
Cc1cnc(CNc2ncnc3ccc(-c4ccccc4C#N)cc23)cn1,/,.,/,/,/,/
CCOC(=O)CC(=O)c1cc(OC)c(OC)c(OC)c1,.,.,.,.,-106.0%,.
Cc1ccc(-n2nnnc2-c2cccnc2)cc1,.,.,.,.,.,.
Fc1ccccc1-n1ncc2c1ncn1nc(Cc3ccccc3)nc21,/,.,/,10µM,/,/
COc1ccc([N+](=O)[O-])cc1NC1CCCCC1,.,?,.,20µM,.,.
Cc1csc2nc(-c3cccc(NC(=O)c4ccccc4Cl)c3)cn12,/,.,.,20µM,/,/
CC(C)(C)C(=O)Nc1cccc(C(=O)OCc2cc(=O)n3nc(C4CCCCC4)sc3n2)c1,/,.,/,.,/,/
C=C1C(=O)OC2CC1C(OC(C)=O)CC(C)=CCCC(C)=CCC[C@@]2(C)O (stereo partly drawn),/,.,/,/,/,/
COc1cccc(NC(=O)COc2ccccc2C(=O)Nc2ccccc2)c1,/,/,.,/,/,/
COc1cccc(S(=O)(=O)N2CCN(c3nc(-c4cccs4)nc4ccccc34)CC2)c1,/,/,.,/,/,/
CC[C@H](C)[C@H](NC(=O)[C@H](C)NC(=O)[C@H](Cc1cnc[nH]1)NC(=O)[C@@H]1CCCN1C(=O)CNC(=O)[C@H](CC(C)C)NC(=O)[C@H](CC(C)C)NC(=O)[C@H](Cc1ccc(O)cc1)NC(=O)CNC(=O)[C@H](C)NC(=O)[C@H](CO)NC(=O)[C@H](CC(N)=O)NC(=O)[C@H](CC(C)C)NC(=O)[C@@H](NC(=O)[C@H](Cc1c[nH]c2ccccc12)NC(=O)CN)[C@@H](C)O)C(=O)O,/,.,/,/,/,/
O=C(COC(=O)/C=C/c1ccc(Cl)cc1)NC1CCCC1,.,/,.,.,.,.
CC(C)(C)c1ccc(S(=O)(=O)NC(=O)C2(C)CCN2C(=O)C2(c3ccccc3)CC2)cc1 (stereo not drawn),/,/,.,17.8µM,.,.
COC(=O)C1=C(C)NC(C)=C(C(=O)OC(C)(C)CN(C)CCC(c2ccccc2)c2ccccc2)C1c1cccc([N+](=O)[O-])c1 (stereo not drawn),0.65µM,/,.,/,/,/

# Source: PubChem BioAssay (National Center for Advancing Translational Sciences (NCATS))
